Screens (PubChem)
Most compounds without a hit are left out; they make up all but 11% or so of the library.
ERK AVP inh – qHTS Assay for Inhibitors of the ERK Signaling Pathway using a Homogeneous Screening Assay; HEK293-V1b, vasopressin-stimulated pERK AlphaScreen; Potency, µM (highest dose often 57.5 µM), inactives show top-dose activity, negative = inhibition, hits mostly inhibitors; actives 0.99% (n = 72,000); AID 995, 2007; note: nearly all actives have a fitted effect of over 55% in size
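qHTS, compounds titrated on V1b-expressing HEK293 cells. Preincubation 30 min at 37C, vasopressin 25 nM for 5 min, lysis 10 min, bead incubation 5 hr at room temperature.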
ALOX15 inhib – qHTS Assay for Inhibitors of 15-hLO (15-human lipoxygenase) | purified 15hLO-1, xylenol orange hydroperoxide absorbance | Potency, µM (titrated, usually from 57.1 µM), without a hit: at the highest dose activity change, negative = inhibition, actives largely listed as inhibitors | AID 887, 2007 | Polyunsaturated fatty acid lipoxygenase ALOX15 (Homo sapiens), P16050 | actives 1.4% (n = 74,000); note: nearly all actives have a fitted effect of over 55% in size
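40 nM 15hLO-1 + cpd, 15 min RT; start w/ 50 uM AA (final), 6 min RT; stop/detect w/ 200 uM XO + 300 uM Fe(II) in 50 mM H2SO4, 30 min; A573/A405. Buffer 25 mM Hepes pH 7.5, 0.01% Triton X-100. No-enzyme wells as negative control.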
HADH2 inh – qHTS Assay for Inhibitors of HADH2 (Hydroxyacyl-Coenzyme A Dehydrogenase, Type II); 3-hydroxyacyl-CoA dehydrogenase type-2 (Homo sapiens), Q99714; recombinant HADH2, NADH fluorescence, beta-hydroxybutyryl-CoA; Potency, µM (titrated, usually from 57.1 µM), inactives show top-dose activity change, negative = inhibition, hits mostly inhibitors; actives 3.4% (n = 73,000); note: nearly all actives have a fitted effect of over 60% in size
Target sequence (Q99714 whole entry, looked up, one chain of several): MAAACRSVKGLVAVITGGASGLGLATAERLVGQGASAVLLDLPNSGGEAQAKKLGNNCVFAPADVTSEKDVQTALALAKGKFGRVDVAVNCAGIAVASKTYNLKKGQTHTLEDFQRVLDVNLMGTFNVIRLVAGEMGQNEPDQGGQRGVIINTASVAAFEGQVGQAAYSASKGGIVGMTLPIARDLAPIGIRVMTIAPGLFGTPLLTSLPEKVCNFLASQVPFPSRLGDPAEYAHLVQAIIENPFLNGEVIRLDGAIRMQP
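His-tagged recombinant enzyme from E. coli, 20 nM, preincubated 15 min RT with compound; reaction started with 1 mM NAD+ and 90 uM beta-hydroxybutyryl-CoA in 100 mM Tris-HCl pH 9.0. NADH fluorescence (ex 360/em 450) read over 4 min; last-minus-first difference.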
Luciferase inh – qHTS Assay for Inhibitors of Firefly Luciferase. Luciferin 4-monooxygenase (Photinus pyralis), P08659. purified firefly luciferase, luminescence, 8 min. Potency, µM (titrated, usually from 57.1 µM), inactives show top-dose activity change, negative = inhibition, actives largely listed as inhibitors. actives 2.2% (n = 72,000). AID 411, 2009; note: nearly all actives have a fitted effect of over 40% in size
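Inhibition of light generation by firefly luciferase from ATP and luciferin was profiled with concentration-response curves per sample, ATP held at 10 uM within the enzyme's linear range. Plates were read by luminescence after an 8-minute ambient incubation.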
HSD17B inhib – qHTS Assay for Inhibitors of HSD17B4, hydroxysteroid (17-beta) dehydrogenase 4. 3-hydroxyacyl-CoA dehydrogenase type-2 (Homo sapiens), Q99714. recombinant HSD17B10, NADH fluorescence kinetic. Potency, µM (titrated, usually from 57.1 µM), for inactives: at the top dose activity change, negative = inhibition, hits mostly inhibitors. actives 7.6% (n = 75,000);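 note: the protocol describes HADH2 (HSD17B10) and not the HSD17B4 of the title; nearly all actives have a fitted effect of over 70% in size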
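His-tagged E. coli-expressed HADH2 at 20 nM in 100 mM Tris-HCl pH 9.0 with 0.01 % Tween-20, preincubated 15 min with compound at room temperature. Reaction with 1 mM NAD+ and 90 uM beta-hydroxybutyryl coenzyme A; NADH fluorescence (360/450 nm) read kinetically over 4 min, last minus first point.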
PK Bst – Pyruvate Kinase | purified pyruvate kinase, luminescence ATP production; ribose 5-phosphate activator present at AC10 | Potency, µM | actives 1.2% (n = 51,000); in the data active = potency below about 11 µM; inconclusive = mostly about 12 µM to 25 µM;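 the screen sought inhibitors and activators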;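 note: scaled between full activation by ribose 5 phosphate and full inhibition by luteolin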
Numbers without * were called inactive; i = inactive; ? = inconclusive; . = no result given; [ ] = dose if it differs, or a comment. Unless noted, calls come from the whole dose curve; as a rule, active = well fitted curve in the direction sought with a large enough effect; inconclusive = small, poorly fitted or top-dose-only effect, or another doubt; inactive = no such curve, though single readings can be large; an effect the other way counts as inactive or inconclusive. Unless noted, % is set by controls: 0 for no effect and ±100 for the full control effect; potency is the fitted concentration of half-maximal effect.

SMILES	ERK AVP inh	ALOX15 inhib	HADH2 inh	Luciferase inh	HSD17B inhib	PK Bst
CCN(CC)CCCNC(=O)c1cc2c(=O)n(C)c3ccccc3c2n1C	-15%	-15%	1%	2%	32µM*	.
CCOC(=O)N1CCN(S(=O)(=O)c2ccc(C(=O)Nc3nc4ccccc4s3)cc2)CC1	-25%	-21%	42%	1%	25µM*	>57
CC(NC(=O)c1ccccc1NS(C)(=O)=O)c1ccccc1 (configuration not stated)	-1%	3%	?	1%	25µM*	>57
Oc1cccc(Nc2nc(NCC3CCCO3)c3ccccc3n2)c1 (configuration not stated)	16µM*	?	2%	-14%	16µM*	.
CCn1c(/C=N/n2cnnc2)nc2ccccc21	0%	6%	32µM*	2%	25µM*	.
COc1ccc(-c2cc3nc(C)c(CCC(=O)NCc4ccco4)c(C)n3n2)c(OC)c1	24%	-3%	17%	-1%	32µM*	>57
COC(=O)c1ccccc1NC(=O)CSc1nc(NC(=O)c2ccccc2)c2c(C)c(C)oc2n1	-11%	-15%	?	-1%	16µM*	>57
CC1Cc2ccccc2N1C(=O)C12CCC(C)(C(=O)C1)C2(C)C (configuration not stated)	7%	8%	16%	1%	32µM*	.
O=C(CCCCCNc1nc(=S)[nH]c2ccccc12)N1CCN(c2ccccn2)CC1	13µM*	-19%	?	-3%	-14%	.
Cc1cc(C)c(C#N)c(OCC(=O)c2ccccc2)n1	.	.	.	1%[25.5 µM]	.	>26
CCc1nn2cc(-c3ccccc3)nc2s1	-14%	10µM*	10%	1.6µM*	1%	2.4*
CCCC(=O)n1nc(-c2ccco2)nc1SCc1ccccc1	10%	?	16µM*	-28%	?	.
CCCn1c(-c2ccc(F)cc2)nc2c(N(C)CCN(C)C)nc(C)nc21	-16%	?	5%	.	?	.
C[N+]1(C)CCc2cc(O)c(O)cc2[C@H]1Cc1ccc(O)c(O)c1	-8%[11.5 µM]	?	1.3µM*	-4%[11.4 µM]	3.2µM*	.
CN(C)CCNc1ccccn1	-3%[11.5 µM]	1%[11.4 µM]	-6%[11.4 µM]	3%[11.4 µM]	8%[11.4 µM]	.
C[C@@H]1O[C@H]2C3=C(C(=O)[C@H]4O[C@@H]4[C@H]3O)[C@@H]1[C@@H]1[C@@H](C)OC=C3[C@H](O)[C@H]4O[C@@H]4/C(=N\OCc4ccccc4)[C@]312	13%[11.5 µM]	2%[11.4 µM]	-9%[11.4 µM]	0%[11.4 µM]	-1%[11.4 µM]	.
COc1ccc(CCNc2oc(-c3ccccc3OC)nc2C#N)cc1	-21%	-12%	13µM*	-2%	32µM*	>57
CC1(C)Cc2c(sc3c2c(=N)n(Cc2ccco2)c(=O)n3CC(=O)Nc2ccc(Cl)cc2)CO1	-18%	-14%	-7%	1%	25µM*	>57
C/C=C/C=C/C=O	-3%	-2%	-12%	.	-4%	.
CO[C@]1(C2=NCCN2)COc2ccccc2O1	6%	2%[25.6 µM]	10%	0%	-4%	.
c1cncc(-c2nccc(-n3ccnc3)n2)c1	?	-16%	?	-2%[2.29 µM]	1%	.
O=C(c1nc2nc(-c3ccccc3)cc(C(F)(F)F)n2n1)N1CCCCC1	-27%	4%[11.4 µM]	-20%[11.4 µM]	-6%	32µM*	.
O=C1[C@H]2[C@H]3[C@H](O)[C@H](O)C/C(=N/OCc4ccccc4)[C@H]3CC[C@@H]2C(=O)N1c1cccc(Oc2ccccc2)c1	13%[11.5 µM]	4%[11.4 µM]	2%[11.4 µM]	2%[11.4 µM]	-6%[11.4 µM]	.
Cn1c(C(=O)N2COCC2(C)C)cc2c(=O)n3ccccc3nc21	13%	-1%	25µM*	-6%	25µM*	>57
C/C(CCN1CCCCc2nc(C)c(C)cc21)=N\O[C@@H](C)CN1CCCc2nc(C)c(C)cc21	40%[11.5 µM]	-1%[11.4 µM]	12%[11.4 µM]	1%[11.4 µM]	-3%[11.4 µM]	.
SMILES	ERK AVP inh	ALOX15 inhib	HADH2 inh	Luciferase inh	HSD17B inhib	PK Bst
COc1cc2nncc(SCc3ccc(Cl)c(Cl)c3)c2cc1OC	-2%[11.5 µM]	11%[11.4 µM]	8%[11.4 µM]	2%[11.4 µM]	-5%[11.4 µM]	.
COc1ccc(-c2nc3cnc(N(C)C)nc3n(C[C@H]3CCCO3)c2=O)cc1	-17%	-3%	4%	2%[11.4 µM]	10µM*	.
COc1cc2[nH]c(=O)n(CCC(=O)NCc3cccnc3)c(=O)c2cc1OC	-23%	6%	-20%	2%	25µM*	>57
CCc1cc2c(C)cc(=O)oc2cc1OC(=O)C1CCCN1C(=O)OC(C)(C)C (configuration not stated)	9%	1%	162%	1%	i	>57
COc1ccccc1Nc1nnc(SCC(=O)N2CCCC2=O)s1	0%	4%	0%	20µM*	-1%	.
CCOc1ccc(-c2nc(CSCC(=O)NCc3ccco3)c(C)o2)cc1	19%	4%	-13%	-18%	32µM*	.
Nc1nc(Nc2cccc(F)c2)nc2ccccc12	-19%	?	-9%	10µM*	?	9.4*
CC1CCN(CC[C@@H]2CCCN2S(=O)(=O)c2cccc(O)c2)CC1	11%	-4%	13%	-5%	-11%	.
Cc1ccc(-c2nc(CSCC(=O)N3CCN(c4ccccn4)CC3)c(C)o2)cc1	9%	1%	-7%	0%	-17%	.
CC(=O)N(c1ccc2oc(=O)sc2c1)S(=O)(=O)c1cccs1	5%	10µM*	?	-3%	?	>57
CCNc1ncc2nc(-c3ccccc3)c(=O)n(-c3ccc(OC)cc3)c2n1	13%	8%	23%	1%[11.4 µM]	16µM*	.
COc1ccc(-c2csc3c2[N+]2=CCC=C2C3=O)cc1	-4%[11.5 µM]	-2%[11.4 µM]	5%[11.4 µM]	3%[11.4 µM]	-1%[11.4 µM]	.
O=C(O)[C@@H]1[C@@H](C(=O)Nc2ccccc2)[C@@H]2C=C[C@@H]1O2	-3%[11.5 µM]	14%[11.4 µM]	10%[11.4 µM]	4%[11.4 µM]	-6%[11.4 µM]	.
O=C(CCn1nc(-c2ccccc2)ccc1=O)N1CCOCC1	-6%	-11%	0%	1%	-4%	>57
CCN1c2ccccc2-c2nc3ccccc3n2C1c1ccccn1 (configuration not stated)	2%	-9%	20µM*	0%	25µM*	>57
COC(=O)[C@@H]1CC[C@H](C)[C@@H](c2ccc(C)cc2)N1C(=O)c1ccc(/C=N\OC[C@@H](C)[C@H](OCc2ccccc2)C(C)C)cc1	9%[11.5 µM]	9%[11.4 µM]	13%[11.4 µM]	0%[11.4 µM]	-1%[11.4 µM]	.
COCCN(CCOC)S(=O)(=O)c1ccc(C(=O)Nc2nc(C)c(C(C)=O)s2)cc1	1%	-27%	-18%	-2%	-13%	>57
CCOC(=O)OCC1OC(c2ccc(C(C)=O)cc2)C=CC1Oc1ccc(-c2ccccc2)cc1 (configuration not stated)	18%[11.5 µM]	-3%[11.4 µM]	4%[11.4 µM]	.	2%[11.4 µM]	.
COc1ccccc1NC(=O)N(CCCN1CCOCC1)Cc1cc2cc3c(cc2[nH]c1=O)OCO3	14%	6%	?	2%	?	>57
CN(C)c1ccc(-c2cc(NCc3ccccc3)ncn2)cc1	?	-10%	?	?	32µM*	.
COC(=O)NC(c1cccc(C)c1)C(C(C)=O)C(=O)OC (configuration not stated)	10%[11.5 µM]	21%[11.4 µM]	5%[11.4 µM]	.	-1%[11.4 µM]	.
